Laboratory results taken from PubChem BioAssay AID1159580 (chemical genetic matrix, 2015).
Where “and” joins values, the source holds several entries; their conditions need not be identical. Equal values may be shown once. Among all 5,500 compounds or so, about 2,000 (36%) were called active. Not shown: some 18% with an inconclusive outcome. Rule as the data show it: active = normalized growth mostly below about 0.91 (no sharp cut-off); inconclusive = no clear call, values can overlap the other calls; inactive = mostly above about 0.92. The list shows a part of the results.

Test: chemical genetic growth profiling, strain panel (AID 1159580);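 also: tested at 20 µM; growth read once vehicle control cultures reached saturation at 30 °C; 1 = growth at the plate median or of vehicle wells; lower values mean less growth of the strain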
Details: S. cerevisiae deletion strains, growth OD

Measured: normalized growth

CC(=O)OCC(=O)[C@@]1(O)[C@H](OC(C)=O)CC2C3CCC4=CC(=O)C=C[C@]4(C)[C@@]3(F)[C@@H](O)C[C@@]21C (some centres not stated)
inactive: locus YAL013W, strain DEP1, hits give low values 0.993 | locus YAL021C, strain ccr4, hits give low values 0.982 | locus YAL026C, strain drs2, hits give low values 0.959 | locus YAL030W, strain snc1, hits give low values 0.995 | locus YBL061C, strain skt5, hits give low values 1 | locus YBR009C, strain hhf1, hits give low values 0.923 | locus YBR021W, strain FUR4, hits give low values 0.986 | locus YBR023C, strain chs3, hits give low values 0.981 | locus YBR171W, strain sec66, hits give low values 0.985 | locus YBR229C, strain ROT2, hits give low values 0.951 | locus YBR231C, strain swc5, hits give low values 1.01 | locus YBR279W, strain paf1, hits give low values 0.987 | locus YCL011C, strain gbp2, hits give low values 0.947 | locus YCL016C, strain dcc1, hits give low values 0.965 | locus YCL029C, strain bik1, hits give low values 0.99 | locus YCL069W, strain vba3, hits give low values 0.983 | locus YCR088W, strain abp1, hits give low values 0.987 | locus YDL005C, strain med2, hits give low values 0.993 | locus YDL035C, strain GPR1, hits give low values 0.973 | locus YDL040C, strain nat1, hits give low values 1 | locus YDL074C, strain BRE1, hits give low values 0.947 | locus YDL101C, strain DUN1, hits give low values 0.98 | locus YDL134C, strain PPH21, hits give low values 0.994 | locus YDL185W, strain tfp1, hits give low values 0.99 | locus YDL192W, strain arf1, hits give low values 0.997 | locus YDR001C, strain nth1, hits give low values 0.959 | locus YDR069C, strain doa4, hits give low values 1.01 | locus YDR101C, strain arx1, hits give low values 1.01 | locus YDR137W, strain rgp1, hits give low values 0.98 | locus YDR159W, strain sac3, hits give low values 0.923 | locus YDR162C, strain NBP2, hits give low values 0.988 | locus YDR195W, strain ref2 1.03 | locus YDR297W, strain sur2, hits give low values 0.987 | locus YDR318W, strain mcm21, hits give low values 0.994 | locus YDR334W, strain swr1, hits give low values 0.982 | locus YDR335W, strain msn5, hits give low values 0.983 | locus YDR388W, hits give low values 1 | locus YDR392W, strain spt3, hits give low values 0.913 | locus YDR502C, strain sam2, hits give low values 1 | locus YEL003W, strain gim4, hits give low values 0.992 | locus YEL037C, strain rad23, hits give low values 0.983 | locus YEL061C, strain CIN8 (second series), hits give low values 0.973 | locus YEL061C, strain CIN8, hits give low values 0.991 | locus YER015W, strain faa2, hits give low values 1 | locus YER016W, strain bim1, hits give low values 0.961 | locus YER110C, hits give low values 0.974 | locus YER111C, strain swi4, hits give low values 0.976 | locus YER155C, strain BEM2 (second series), hits give low values 1.04 | locus YER155C, strain BEM2, hits give low values 0.998 | locus YER167W, strain BCK2, hits give low values 0.991 | locus YFR010W, strain ubp6, hits give low values 0.983 | locus YGL078C, strain dbp3, hits give low values 0.995 | locus YGL086W, strain mad1, hits give low values 0.99 | locus YGL167C, strain pmr1, hits give low values 0.998 | locus YGL173C, strain kem1, hits give low values 1.01 | locus YGL227W, strain vid30, hits give low values 0.979 | locus YGL240W, strain doc1, hits give low values 1.02 | locus YGL248W, strain PDE1, hits give low values 0.975 | locus YGL253W, strain hxk2, hits give low values 0.964 | locus YGR135W, strain pre9, hits give low values 0.997 | locus YGR252W, strain gcn5, hits give low values 0.967 | locus YHR013C, strain ard1, hits give low values 0.948 | locus YHR027C, strain rpn1, hits give low values 0.966 | locus YHR030C, strain SLT2, hits give low values 0.995 and 0.971 | locus YHR079C, strain IRE1 (second series), hits give low values 1.01 | locus YHR079C, strain IRE1, hits give low values 0.964 | locus YHR094C, strain hxt1, hits give low values 1.01 | locus YHR129C, strain ARP1, hits give low values 0.977 | locus YHR142W, strain chs7, hits give low values 0.957 | locus YHR200W, strain rpn10, hits give low values 0.997 | locus YIL066C, strain RNR3, hits give low values 0.981 | locus YIL073C, strain SPO22, hits give low values 1.02 | locus YIL125W, strain kgd1, hits give low values 0.996 | locus YIR030C, strain dcg1, hits give low values 0.989 | locus YJL092W, strain hpr5, hits give low values 0.991 | locus YJL095W, strain BCK1 (second series), hits give low values 0.986 | locus YJL095W, strain BCK1, hits give low values 0.945 and 0.981 | locus YJL115W, strain asf1, hits give low values 0.972 | locus YJL129C, strain trk1, hits give low values 0.988 | locus YJL134W, strain LCB3, hits give low values 0.993 | locus YJL154C, strain vps35, hits give low values 0.986 | locus YJL164C, strain tpk1, hits give low values 0.974 | locus YJL166W, strain qcr8, hits give low values 1.04 | locus YJL168C, strain set2, hits give low values 0.999 | locus YJL187C, strain SWE1 (second series), hits give low values 0.975 | locus YJL187C, strain SWE1, hits give low values 0.984 | locus YJR043C, strain POL32, hits give low values 0.992
